Laboratory results taken from PubChem BioAssay.

Tests used:
[1] = test system: Human papillomavirus type 1a protein E7 (residues 44-93); test: HPV1a E7 fragment binders on microarrays, primary screen, biochemical, small-molecule microarray, residues 44-93, 635 nm fluorescence (AID 1108); details: small-molecule microarray binding, fluorescence 635 nm; higher = more signal;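 also: E7 fragment applied at 1 µg/mL in TBST for 1 h at 4 C; score combines spot fluorescence with its signal to noise ratio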
[2] = modulators of HCV replicon luciferase signal, primary screen, HCV replication inhibitor project, Huh7 cells, luciferase reporter (AID 1109); details: 48 h, higher = more signal;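 also: huh7 hepatoma cells harbouring a luciferase neomycin HCV replicon reporter; luciferase luminescence as measure of HCV replicon replication; test concentration not given here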
[3] = target: Left-right determination factor 2 (Homo sapiens) (UniProt O00292); test: LEFTY2 binders on small-molecule microarrays, primary screen, biochemical, small-molecule microarray, 635 nm fluorescence scan (AID 1110); details: LEFTY2 binding, higher = more signal
Sequence of Left-right determination factor 2 (Homo sapiens) (O00292 whole entry, looked up): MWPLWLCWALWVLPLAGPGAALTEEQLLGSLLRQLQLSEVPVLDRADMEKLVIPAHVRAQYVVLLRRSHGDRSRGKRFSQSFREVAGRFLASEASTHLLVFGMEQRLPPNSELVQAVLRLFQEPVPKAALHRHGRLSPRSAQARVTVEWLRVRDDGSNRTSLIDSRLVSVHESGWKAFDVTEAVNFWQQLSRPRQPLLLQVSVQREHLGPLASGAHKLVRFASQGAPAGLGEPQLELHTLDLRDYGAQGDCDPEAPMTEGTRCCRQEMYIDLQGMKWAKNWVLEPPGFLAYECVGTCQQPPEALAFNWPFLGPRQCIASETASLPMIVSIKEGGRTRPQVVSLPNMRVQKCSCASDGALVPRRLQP

[4] = target: Calmodulin-1 (Homo sapiens) (UniProt P0DP23); test: CALM1 binders on microarrays, EGTA buffer, profiling panel, biochemical, small-molecule microarray, Cy5-labelled CALM1 (AID 1111); details: Cy5-CALM1 binding fluorescence, higher = more signal;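 also: labelled calmodulin applied in Tris saline Tween buffer holding calcium plus EGTA and DTT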
[5] = target: Calmodulin-1 (Homo sapiens) (UniProt P0DP23); test: calcium-bound CALM1 binders on microarrays, profiling panel, artefact control for SMM control-protein annotation, biochemical, small-molecule microarray, Cy5-labelled CALM1, plus calcium (AID 1112); details: Cy5-CALM1 binding fluorescence, higher = more signal;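 also: score merges spot fluorescence with signal to noise from triplicate slides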
[6] = small-molecule microarray binders of probe aWnt5a, primary screen, biochemical, biotinylated probe, 635/667 nm fluorescence (AID 1113); details: higher = more signal;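 also: score merges 667 nm fluorescence intensity with signal-to-noise per printed feature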
[7] = small-molecule microarray binders of probe aShh, primary screen, biochemical, biotinylated probe, 635/667 nm fluorescence (AID 1114); details: higher = more signal;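 also: probe is biotin-labelled aShh protein from a stem cell growth factor screen; measures binding of labelled protein to compounds printed on the slide; score merges feature fluorescence at 667 nm with signal-to-noise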
[8] = small-molecule microarray binders of probe aNog, primary screen, biochemical, biotinylated probe, 635/667 nm fluorescence (AID 1115); details: higher = more signal;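 also: probe is biotinylated aNog protein used at 0.15 µg/mL for 1 h at 4 C; z-score combines 667 nm fluorescence of each spot with its signal to noise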
[9] = target: Torsin-1A-interacting protein 1 (Homo sapiens) (UniProt Q5JTV8); test: LAP1 binders from COS7 cell lysate, primary screen, small-molecule microarray, 635/667 nm fluorescence (AID 1116); details: COS7-hLAP1 lysate binding, 635 nm fluorescence, higher = more signal
Sequence of Torsin-1A-interacting protein 1 (Homo sapiens) (Q5JTV8 whole entry, looked up): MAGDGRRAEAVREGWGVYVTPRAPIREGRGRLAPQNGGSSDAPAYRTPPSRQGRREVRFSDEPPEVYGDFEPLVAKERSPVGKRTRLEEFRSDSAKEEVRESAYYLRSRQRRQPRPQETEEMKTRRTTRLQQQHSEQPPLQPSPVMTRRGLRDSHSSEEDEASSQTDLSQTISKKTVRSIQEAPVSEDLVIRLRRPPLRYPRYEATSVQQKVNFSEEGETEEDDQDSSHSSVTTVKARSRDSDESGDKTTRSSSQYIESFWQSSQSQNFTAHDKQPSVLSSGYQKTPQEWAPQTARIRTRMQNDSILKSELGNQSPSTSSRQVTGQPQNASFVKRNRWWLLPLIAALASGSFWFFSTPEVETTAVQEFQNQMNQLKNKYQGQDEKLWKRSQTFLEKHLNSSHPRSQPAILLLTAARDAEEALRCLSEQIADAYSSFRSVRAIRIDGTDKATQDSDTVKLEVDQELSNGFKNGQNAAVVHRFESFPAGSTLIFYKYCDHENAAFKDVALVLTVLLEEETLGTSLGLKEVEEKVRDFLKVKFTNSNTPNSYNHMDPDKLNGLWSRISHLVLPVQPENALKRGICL

[10] = target: Alpha-bungarotoxin (Bungarus multicinctus) (UniProt P60615); test: alpha-bungarotoxin binders on microarray, profiling panel, artefact control for SMM control protein annotation, biochemical, small-molecule microarray, Alexa647 label, 635/667 nm fluorescence (AID 1117); details: alpha-BTX-A647 binding fluorescence, higher = more signal
Sequence of Alpha-bungarotoxin (Bungarus multicinctus) (P60615 whole entry, looked up): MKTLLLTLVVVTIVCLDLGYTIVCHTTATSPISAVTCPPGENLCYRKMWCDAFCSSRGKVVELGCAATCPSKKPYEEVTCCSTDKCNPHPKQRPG

Row | SMILES | composite z-score [1] | z-score [2] | composite z-score [3] | composite z-score [4] | composite z-score [5] | composite z-score [6] | composite z-score [7] | composite z-score [8] | composite z-score [9] | composite z-score [10]
1 | CC(C)N1C(=O)[C@@]2(c3ccc([N+](=O)[O-])cc3)CC(=O)N(CC34CC5CC(CC(C5)C3)C4)[C@@H]2c2ccc(CO)cc21 | -1.28 | -1.21 | -1.36 | -0.251 | 0.134 | -0.316 | -0.208 | 0.705 | -0.742 | -0.12
2 | COC(=O)c1ccc(C(O)C2C=CC3C(=O)N(c4ccccc4)C(=O)C3N2Nc2ccc(C#N)cc2)o1 (stereo not given) | 1.18 | -0.133 | 0.196 | -0.118 | -0.637 | 0.0136 | 0.582 | 0.363 | 0.681 | -0.187
3 | CCCNC(=O)[C@@H]1c2ccccc2C(=O)N(Cc2ccccc2)[C@H]1c1ccc(CO)cc1 | 0.656 | -0.481 | -0.595 | -0.0977 | -1.35 | -0.152 | -0.138 | -0.216 | 0.142 | 0.918
4 | N[C@@H](Cc1ccccc1)Cn1cc(-c2ccccc2)nn1 | 0.18 | -0.65 | -0.339 | -0.197 | -0.574 | -0.027 | -0.206 | -0.329 | 0.119 | 0.588
5 | O=C1O[C@H](c2ccccc2)[C@H](c2ccccc2)N2[C@H]1[C@@H](C(=O)O)[C@]1(C(=O)Nc3ccc(C#CC4(O)CCCCCC4)cc31)[C@H]2c1ccc(OCCO)cc1 | 1.5 | -1.77 | -0.418 | 1.89 | 0.475 | 0.0692 | 0.0048 | 0.0028 | 0.535 | 2.21
6 | COc1ccc(CCNC(=O)[C@@]2(Sc3ccc(C)cc3)CC(=O)N(Cc3ccccc3Cl)[C@@H]2c2ccc(CO)cc2I)cc1 | 0.552 | -1.98 | -0.736 | -0.252 | -0.0371 | -0.184 | 0.157 | 0.384 | 1.08 | 0.42
7 | CCOC(=O)C[C@H]1[C@H](OC(=O)Cc2ccc3c(c2)OCO3)[C@@H](NC(=O)C2CCCCC2)c2cc(OCCCO)ccc2N1C(=O)Cc1ccc(OC)cc1 | 1.21 | -1.39 | 0.341 | 0.0855 | -0.629 | -0.001 | -0.0626 | -0.543 | -0.0511 | 0.199
8 | CCCCC=C[C@@H](NC(=O)c1ccc(C(=O)OC)cc1)c1ccccc1 | 1.1 | -1.36 | 0.107 | 0.168 | -0.128 | -0.15 | 0.0711 | 0.122 | 0.0279 | 0.926
9 | COC(=O)[C@@]1(Cc2ccc(OC)cc2)[C@H]2c3cc(C(=O)N4CCCC4)n(Cc4ccccn4)c3C[C@H]2CN1C(=O)c1ccccc1 | 1.48 | -1.52 | -0.662 | 1.42 | 0.816 | 0.202 | -0.0069 | 2.04 | 1.07 | 0.65
10 | COc1ccc([Si](C)(C)[C@@H]2[C@@H](CCn3cc([C@H](O)c4ccccc4)nn3)O[C@]3(C(=O)N(Cc4ccc(N5C(=O)c6cccc7cccc5c67)cc4)c4ccccc43)[C@H]2C)cc1 | 0.314 | -2.88 | -0.556 | 0.273 | 0.702 | -0.154 | -0.0904 | -0.131 | -0.0215 | 0.152
11 | CN1C(=O)C2C(C1=O)C1C=C(CCCO)C2C(c2cccs2)N1C (stereo not given) | 0.0537 | -0.999 | -0.676 | 0.203 | 0.451 | -0.0462 | 0.469 | -0.395 | -0.646 | -0.513
12 | COCCCNC(=O)[C@@]1(c2ccc([N+](=O)[O-])cc2)CC(=O)N(CC23CC4CC(CC(C4)C2)C3)[C@@H]1c1ccc(CO)cc1 | 1.37 | -2.47 | 1.13 | -0.121 | -0.548 | -0.109 | -0.0119 | -0.761 | 0.422 | 0.572
13 | O=C(CS)NCCCCCCNC(=O)[C@H]1C[C@H]2C(=O)N3CCC[C@H]3C(=O)N2[C@H]1c1cccc(OCCO)c1 | 1.36 | -0.36 | 0.36 | 0.803 | 0.0685 | -0.0236 | 0.251 | -0.353 | 0.557 | 0.383
